The panel holds about 83,000 compounds, 20% with a hit somewhere; the sample as a whole holds those more often.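 Each cell line was grown in a 96-well plate and treated with one concentration of compound for 48 hours. Values below 10 were considered active.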 Active and inactive are the calls of the source.

This experiment has as its system SK-MEL-5 melanoma. The experiment in a line: NCI-60 one-dose screen, 48 h (100 = growth as untreated, 0 = no growth, -100 = all killed). Particulars: 10 µM unless noted. Here is the method: Growth inhibition of the SK-MEL-5 human tumor cell line is measured as a screen for anti-cancer activity. Cells are grown in 96 well plates and exposed to the test compound for 48 hours. Compounds are tested at a single concentration, which is 10^-5 M for most compounds. The reported endpoint is percent growth (GI% or GIPRCNT), where numbers from 0 - 100% represent growth inhibition, and numbers from -100% - 0 represent cell death. For example, a value of 40 represents 60% growth inhibition. A value of 0 means no net growth occurred over the course of the experiment. A value of -40 indicates 40% of cells at the beginning of the experiment died by the end of the experiment. A value of -100 means all cells are dead at the end of the experiment.
NCI-60 Human Tumor Cell Lines Screen was performed using the standard one-dose NCI protocol, which is described in more detail at https://dtp.cancer.gov/discovery_development/nci-60/default.htm.
Compounds with GIPRCNT values below 10 were considered active. Activity score was based on GIPRCNT using the following formula: […]
Score is 0 for GIPRCNT values of 100 or above, 50 for GIPRCNT values of 0, and 100 for GIPRCNT values of -100.
For the compound `CCCCCc1ccc(S(=O)(=O)Nc2ccc3nc(N)oc3c2)cc1`, the growth is 4.66% (active).
Take `COc1ccc(/C=N/Nc2c3ccccc3nc3ccccc23)cc1`: the growth was 90.4% (inactive).
In the case of `Nc1cccc(-c2ccc(COc3ccc(CC4SC(=O)NC4=O)cc3)cc2)c1` (stereo not given), the growth was 14.8% (inactive).
For `N#Cc1ccc(O)c(C2=NCC(c3ccc(-c4ccccc4)cc3)O2)c1` (stereo not given) the value was 3.96% (active); for `COc1ccc(C2CC(n3ccnc3)c3cc(OC)c(OC)c(OC)c32)cc1O` (stereo not given), 53.1% (inactive); for `Cc1ccc(-c2nc(SCC(=O)N3CCN(c4cc5c(cc4F)c(=O)c(C(=O)O)cn5C4CC4)CC3)nc(Cl)c2C#N)cc1`, 101% (inactive).
For `CC1SC(c2ccccc2O)N(NC(=O)CCC(=O)c2nc3ncccc3[nH]2)C1=O` (stereo not given) the value was 95.1% (inactive); for `COCCn1cc(-c2csc(-c3c[nH]c4ccccc34)n2)c2cccnc21`, 8.9% (active).
For `C=CN(C(=O)N1CCN(c2cc3c(cc2F)c(=O)c(C(=O)O)cn3C2CC2)CC1)c1nc(-c2ccc(Cl)cc2)cs1` the value was 81.9% (inactive).
On to `O=C1/C(=C/c2ccccn2)SC(=S)N1N1CCOCC1`, for which the growth is 99.2% (inactive).
The figure for `CCCn1c(=S)sc2c(NNC(C)=O)nc(C)nc21` is 96.4% (inactive).
For `COc1cc(/C=C/C(=O)c2cc(OC)c(OC)c(OC)c2)ccc1Oc1nc2c(c(=O)n(C)c(=O)n2C)n1C` the value was 28.9% (inactive); for `CC/C(=C(/c1ccc(O)cc1)c1ccc(OCCN2CCCCC2)cc1)c1ccc(OC)cc1`, 88.6% (inactive); for `CCCCn1c(NC(C)=O)c(S(=O)(=O)c2ccccc2)c2nc3ccccc3nc21`, 100% (inactive).
The figure for `CC[C@H](Nc1nc(N)nc(C)c1C#N)c1nc2cccc(CN(C)c3ncc(C(=O)NO)cn3)c2c(=O)n1-c1ccccc1` is -92.2% (active).
As for `CCCCCCCCCCCCCCCCCCOc1ccccc1CC(=O)NCC[N+](C)(C)C`, the growth is 63.7% (inactive).
The figure for `CCN(CC)CCOc1ccc(/C(=C(\C)Cc2ccc(OC)cc2)c2ccc(OC(=O)NCc3ccccc3)cc2)cc1` is 26.5% (inactive); for `c1ccc2cc(Cn3cc(CSc4nc5ccccc5s4)nn3)ccc2c1` it is 107% (inactive).
The figure for `CC[C@@H](C(=O)[C@@H](C)[C@@H](O)[C@H](C)[C@@H]1O[C@@H]([C@@H](CC)C(=O)ONC(=O)c2ccccc2O)CC[C@@H]1C)C1O[C@]2(C=CC(=O)[C@]3(CC[C@@](C)([C@H]4CC[C@](O)(CC)[C@H](C)O4)O3)O2)[C@H](C)C[C@@H]1C` (stereo not given in full) is 11% (inactive); for `O=C(/C=C/C12c3ccccc3C(c3ccccc31)C1C(=O)NC(=O)C12)c1ccc(I)cc1` (stereo not given) it is 69.5% (inactive); for `Cc1c(C(C)(C)O)cn2ncnc(Oc3ccc(NC(=O)Nc4ccc(Cl)c(C(F)(F)F)c4)c(F)c3)c12` it is 61.4% (inactive).
The figure for `COc1ccc(N/N=C/c2cn(-c3ccc(C(=O)O)cc3)nc2-c2cc3ccccc3oc2=O)cc1` is 39.5% (inactive); for `Cc1cc(O)cc(-c2nn(C)cc2-c2cc(N3CCOCC3)nc(-c3cccnc3)n2)c1` it is 1.65% (active).
Turning to `O=C(N/N=C/c1ccc(Cl)cc1)c1ccc(NC(=O)c2ccccn2)cc1`, the growth was 39.7% (inactive).
For `COc1ccc(Oc2ccc(/C=C/C(=O)c3ccc(OC)c(OC)c3)cc2)cc1`, the growth was 75.3% (inactive).
Regarding `C#CCOc1cccc(Nc2ncnc3cc(NC(=O)CCl)ccc23)c1`, the growth was -93.8% (active).
For `COCCn1cc(-c2nc(-c3cn(CCOC)c4ncccc34)cs2)c2cc(F)ccc21` the value was 14.4% (inactive).
`CC1(C)N=C(N)N=C(N)N1c1ccc(S(=O)(=O)Nc2nccs2)cc1`: the growth was 106% (inactive).
For `CCOC(=O)C/C(=N\Nc1cc(=O)[nH]c2ccc(C)cc12)C(=O)OCC` the value was 96.8% (inactive); for `Cc1nc(N/N=C/c2cn(-c3ccccc3)nc2-c2cc3ccccc3oc2=O)sc1N=Nc1ccccc1`, 93.3% (inactive).
The figure for `c1cc(OCCN2CCCC2)ccc1CNc1ccc2nc(CCC3CCCCC3)[nH]c2c1` is -96.5% (active); for `COc1cc([C@@H](CCO)C[C@H](C)c2ccc3ccccc3c2)cc(OC)c1OC` it is 28% (inactive).
Regarding `O=C(NCCCCCCNC(=O)OCc1ccc2c(Cl)cc(Cl)c(O)c2n1)OCc1ccc2c(Cl)cc(Cl)c(O)c2n1`, the growth is -95.5% (active).
The figure for `C=C(C)[C@@H]1CC[C@]2(C(=O)N3CCNCC3)CC[C@]3(C)[C@H](CC[C@@H]4[C@@](C)(CCC(=O)N5CCNCC5)[C@H](C(=C)C)CC[C@]43C)[C@@H]12` is 89.7% (inactive); for `C=CCn1cc(-c2nc3ccccc3s2)c2cc(-c3ccc4c5c(cccc35)C(=O)N(CCO)C4=O)ccc21` it is 96.1% (inactive).
The figure for `COc1ccc(NC(=O)c2ccc(Nc3ncnc4c3cnn4-c3cccc(F)c3)cc2)cc1` is 98.4% (inactive); for `Cc1c2cnccc2c(C)c2c1c1cc(CO)ccc1n2C` it is -96.8% (active); for `O=C(O)c1cn(C2CC2)c2cc(N3CCN(C(=O)N4CCOCC4)CC3)c(F)cc2c1=O` it is 99.4% (inactive).
For `c1cc(OCCCCCOc2cccc(-c3nc4ccccc4[nH]3)c2)cc(-c2nc3ccccc3[nH]2)c1` the value was -81.5% (active); for `CCOC(=O)c1nnn(-c2no[n+]([O-])c2-c2ccc(OC)cc2)c1COc1cccc2cccnc12`, -22.4% (active).

The values are drawn from PubChem BioAssay (NCI).
